Drawing on PubChem BioAssay (NCI), this text covers growth for 15 molecules.

Compounds without any hit were thinned out: in the full panel of roughly 83,000, 20% have a hit.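 48-hour exposure, single concentration, 96-well plates; percent growth endpoint where 0 means no net growth. Active: below 10.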 The source made the active and inactive calls.

This assay deals with SNB-19 CNS. The assay is described as follows: NCI-60 one-dose screen, 48 h (100 = growth as untreated, 0 = no growth, -100 = all killed). To be noted: 10 µM unless noted.
With `COc1ccc2c(c1)OC1=C(C(=O)OC1)C2c1cc(OC)c2c(c1)OCCO2` (stereo not given), the growth was 38.8% (inactive).
Turning to `O=S1(=O)NCCN1CCNc1nccc(-c2c(-c3cccc(O)c3)nc3sccn23)n1`, the growth was 122% (inactive).
As for `O=C(CC(=O)C(F)(F)C(F)(F)C(F)(F)F)c1cc2ccccc2o1`, the growth was 107% (inactive).
With `Clc1cc2nc(-c3ccccc3)c(-c3ccccc3)nc2cc1Cl` the figure was 102% (inactive); with `CC(C)(C)c1ccc(C(=O)Nc2sc3cc(O)ccc3c2C(N)=O)cc1`, 94.1% (inactive); with `CC1=CCC2C1CC=C(C)C(CC[C@H]1[C@@](C)(O)CCC3OC(C)(C)[C@H](OC(=O)c4ccccc4)CC[C@@]31C)C2(C)C` (stereo not given in full), 105% (inactive).
Turning to `CC(=O)C1CCC2C3CC(C)=C4CC(O)CCC4(C)C3CCC12C` (stereo not given), the growth was 97.5% (inactive).
In the case of `CCN(CCC#N)c1ccccc1`, the growth is 106% (inactive).
As to `O=S1(=O)NCCCN1CCNc1nccc(-c2c(-c3cccc(O)c3)nc3sccn23)n1`, the growth is 119% (inactive).
Regarding `COc1ccc(-c2conc2-n2nc(-c3ccccc3)nc2-c2ccccc2)cc1`, the growth was 104% (inactive).
With `COc1ccccc1CNCCCN1C(=O)c2ccc3c4c(ccc(c24)C1=O)C(=O)N(CCCCNCCCN)C3=O` the figure was -70.3% (active).
With `Cc1ccc(C(=O)CC(=O)C(F)(F)C(F)(F)C(F)(F)F)s1` the figure was 104% (inactive); with `O=C1CCCN1C(O)CCN(Cc1ccccc1)Cc1ccc(Cl)cc1` (stereo not given), 104% (inactive).
For the molecule `Nc1c(N)c2ccccc2c2ccccc12`, the growth was 104% (inactive).
For the molecule `CCOC(=O)C1=C(C)NC(=S)NC1c1ccccc1` (stereo not given), the growth was 104% (inactive).
